The full data set covers some 8,800 targets. This sample favours those with a hit. About 0.5% of all pairs of compound and target were hits.

Sequence of UniProt Q8WXB1 (Q8WXB1 whole entry, looked up): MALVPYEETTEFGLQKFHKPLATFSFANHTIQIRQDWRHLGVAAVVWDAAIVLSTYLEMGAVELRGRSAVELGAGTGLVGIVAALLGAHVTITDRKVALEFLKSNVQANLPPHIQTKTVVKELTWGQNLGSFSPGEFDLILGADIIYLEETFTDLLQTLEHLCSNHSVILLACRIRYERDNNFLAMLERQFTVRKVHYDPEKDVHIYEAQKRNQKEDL
Sequence of UniProt Q96NW7 (Q96NW7 whole entry, looked up): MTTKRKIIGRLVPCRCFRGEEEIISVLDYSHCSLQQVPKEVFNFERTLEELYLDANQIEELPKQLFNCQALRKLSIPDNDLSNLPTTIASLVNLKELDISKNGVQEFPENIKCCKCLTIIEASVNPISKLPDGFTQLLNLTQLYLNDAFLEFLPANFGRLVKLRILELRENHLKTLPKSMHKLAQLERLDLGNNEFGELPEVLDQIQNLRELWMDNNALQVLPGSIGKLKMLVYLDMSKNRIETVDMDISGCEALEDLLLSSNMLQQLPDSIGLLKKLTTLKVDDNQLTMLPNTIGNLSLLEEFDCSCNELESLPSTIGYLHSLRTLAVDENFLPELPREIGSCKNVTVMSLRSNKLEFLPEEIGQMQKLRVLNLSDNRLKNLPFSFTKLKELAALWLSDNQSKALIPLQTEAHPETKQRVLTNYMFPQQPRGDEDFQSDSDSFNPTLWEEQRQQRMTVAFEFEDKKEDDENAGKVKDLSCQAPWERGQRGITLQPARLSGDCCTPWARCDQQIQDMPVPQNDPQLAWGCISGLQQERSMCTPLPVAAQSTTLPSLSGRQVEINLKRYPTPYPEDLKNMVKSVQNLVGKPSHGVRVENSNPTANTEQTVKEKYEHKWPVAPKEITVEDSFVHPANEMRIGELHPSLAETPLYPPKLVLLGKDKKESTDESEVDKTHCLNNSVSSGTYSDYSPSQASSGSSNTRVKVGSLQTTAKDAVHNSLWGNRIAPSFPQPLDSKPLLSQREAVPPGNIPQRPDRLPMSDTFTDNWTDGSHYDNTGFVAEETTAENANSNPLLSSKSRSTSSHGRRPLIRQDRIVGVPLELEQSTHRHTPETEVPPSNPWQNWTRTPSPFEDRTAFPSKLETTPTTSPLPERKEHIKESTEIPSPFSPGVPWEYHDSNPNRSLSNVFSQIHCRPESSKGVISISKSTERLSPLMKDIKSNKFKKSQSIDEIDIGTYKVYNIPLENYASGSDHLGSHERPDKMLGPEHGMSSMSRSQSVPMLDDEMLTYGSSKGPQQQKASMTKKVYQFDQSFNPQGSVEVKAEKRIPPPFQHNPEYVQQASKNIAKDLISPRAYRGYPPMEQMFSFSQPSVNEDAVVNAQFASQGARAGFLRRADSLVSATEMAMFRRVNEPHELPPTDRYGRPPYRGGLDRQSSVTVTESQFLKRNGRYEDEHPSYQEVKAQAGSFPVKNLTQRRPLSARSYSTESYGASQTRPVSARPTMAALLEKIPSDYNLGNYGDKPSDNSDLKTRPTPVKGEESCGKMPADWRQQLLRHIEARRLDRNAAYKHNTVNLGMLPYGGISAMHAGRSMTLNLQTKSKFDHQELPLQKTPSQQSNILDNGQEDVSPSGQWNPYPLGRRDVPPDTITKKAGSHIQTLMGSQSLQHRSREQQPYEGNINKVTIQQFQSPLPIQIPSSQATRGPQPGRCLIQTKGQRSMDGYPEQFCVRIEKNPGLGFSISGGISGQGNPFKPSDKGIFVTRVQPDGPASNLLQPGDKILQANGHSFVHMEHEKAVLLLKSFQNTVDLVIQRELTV
Sequence of UniProt P08473 (P08473 whole entry, looked up): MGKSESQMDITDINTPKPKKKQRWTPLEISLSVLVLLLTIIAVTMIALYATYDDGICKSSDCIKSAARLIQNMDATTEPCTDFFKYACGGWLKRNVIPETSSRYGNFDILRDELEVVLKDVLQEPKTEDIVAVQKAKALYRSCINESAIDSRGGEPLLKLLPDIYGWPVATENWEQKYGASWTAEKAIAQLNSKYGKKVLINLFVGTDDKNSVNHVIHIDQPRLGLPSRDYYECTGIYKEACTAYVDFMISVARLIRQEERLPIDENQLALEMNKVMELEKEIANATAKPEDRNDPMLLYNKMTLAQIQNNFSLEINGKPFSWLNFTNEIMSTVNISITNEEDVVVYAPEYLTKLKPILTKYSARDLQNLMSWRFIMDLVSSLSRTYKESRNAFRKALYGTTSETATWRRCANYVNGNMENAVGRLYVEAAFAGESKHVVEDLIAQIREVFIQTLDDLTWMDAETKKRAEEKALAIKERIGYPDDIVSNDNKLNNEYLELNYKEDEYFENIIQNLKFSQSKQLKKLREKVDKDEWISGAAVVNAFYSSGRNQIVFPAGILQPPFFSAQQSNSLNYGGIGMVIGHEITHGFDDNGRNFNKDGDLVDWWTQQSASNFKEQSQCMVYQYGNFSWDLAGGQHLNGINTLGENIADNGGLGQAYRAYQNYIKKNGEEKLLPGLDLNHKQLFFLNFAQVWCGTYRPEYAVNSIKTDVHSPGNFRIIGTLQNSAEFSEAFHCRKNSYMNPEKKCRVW
Sequence of UniProt Q9UBG0 (Q9UBG0 whole entry, looked up): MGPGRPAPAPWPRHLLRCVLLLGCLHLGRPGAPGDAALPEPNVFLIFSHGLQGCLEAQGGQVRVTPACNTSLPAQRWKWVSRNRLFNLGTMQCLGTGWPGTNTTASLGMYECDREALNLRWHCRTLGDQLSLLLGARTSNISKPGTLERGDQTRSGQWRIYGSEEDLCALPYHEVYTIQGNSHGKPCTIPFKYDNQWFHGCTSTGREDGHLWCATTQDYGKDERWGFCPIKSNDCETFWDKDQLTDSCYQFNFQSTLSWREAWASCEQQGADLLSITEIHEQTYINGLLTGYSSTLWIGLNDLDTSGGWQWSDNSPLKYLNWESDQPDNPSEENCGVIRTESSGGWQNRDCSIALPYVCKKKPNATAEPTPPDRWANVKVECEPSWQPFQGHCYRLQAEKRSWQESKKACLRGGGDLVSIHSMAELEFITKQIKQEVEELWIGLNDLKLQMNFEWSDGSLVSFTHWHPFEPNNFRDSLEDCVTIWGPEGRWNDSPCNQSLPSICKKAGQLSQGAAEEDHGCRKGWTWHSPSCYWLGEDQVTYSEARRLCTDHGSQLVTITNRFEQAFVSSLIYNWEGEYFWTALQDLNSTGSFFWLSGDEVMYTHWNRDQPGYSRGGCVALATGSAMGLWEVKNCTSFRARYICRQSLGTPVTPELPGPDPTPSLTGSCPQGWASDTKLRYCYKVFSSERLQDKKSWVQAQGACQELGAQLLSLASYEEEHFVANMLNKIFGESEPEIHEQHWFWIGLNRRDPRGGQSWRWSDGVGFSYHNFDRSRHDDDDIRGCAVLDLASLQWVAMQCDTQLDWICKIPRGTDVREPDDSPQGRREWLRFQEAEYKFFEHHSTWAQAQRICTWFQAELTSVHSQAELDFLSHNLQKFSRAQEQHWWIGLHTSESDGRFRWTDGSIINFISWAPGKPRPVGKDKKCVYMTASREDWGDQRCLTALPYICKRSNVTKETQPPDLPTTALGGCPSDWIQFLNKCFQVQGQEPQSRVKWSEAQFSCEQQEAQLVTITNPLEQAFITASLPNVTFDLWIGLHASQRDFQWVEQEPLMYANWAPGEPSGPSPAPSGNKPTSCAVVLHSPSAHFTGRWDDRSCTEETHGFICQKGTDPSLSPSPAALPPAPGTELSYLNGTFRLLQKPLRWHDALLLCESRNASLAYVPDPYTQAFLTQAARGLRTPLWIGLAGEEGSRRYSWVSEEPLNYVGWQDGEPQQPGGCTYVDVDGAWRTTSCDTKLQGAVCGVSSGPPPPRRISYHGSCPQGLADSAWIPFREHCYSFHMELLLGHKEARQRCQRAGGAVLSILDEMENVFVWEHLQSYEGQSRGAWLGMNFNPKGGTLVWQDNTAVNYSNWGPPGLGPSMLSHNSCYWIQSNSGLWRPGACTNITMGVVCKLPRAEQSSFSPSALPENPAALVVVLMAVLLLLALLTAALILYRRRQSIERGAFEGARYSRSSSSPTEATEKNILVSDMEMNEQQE
Sequence of UniProt Q9H204 (Q9H204 whole entry, looked up): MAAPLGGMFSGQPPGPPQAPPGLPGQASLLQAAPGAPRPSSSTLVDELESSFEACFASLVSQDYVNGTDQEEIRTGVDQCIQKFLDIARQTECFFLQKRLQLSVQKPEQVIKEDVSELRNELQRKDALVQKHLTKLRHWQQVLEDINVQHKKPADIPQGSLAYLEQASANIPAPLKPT
Sequence of UniProt P53778 (P53778 whole entry, looked up): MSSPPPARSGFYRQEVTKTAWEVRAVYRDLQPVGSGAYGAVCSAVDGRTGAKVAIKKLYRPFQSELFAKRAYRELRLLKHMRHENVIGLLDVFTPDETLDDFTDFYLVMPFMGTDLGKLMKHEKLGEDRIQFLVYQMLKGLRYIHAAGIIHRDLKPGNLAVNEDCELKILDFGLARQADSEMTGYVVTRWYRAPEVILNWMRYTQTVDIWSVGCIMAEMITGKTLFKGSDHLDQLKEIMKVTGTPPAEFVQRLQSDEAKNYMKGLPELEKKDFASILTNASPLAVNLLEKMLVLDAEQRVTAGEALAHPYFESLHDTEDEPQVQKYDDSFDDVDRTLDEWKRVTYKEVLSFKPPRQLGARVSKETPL
Sequence of UniProt Q9NWR8 (Q9NWR8 whole entry, looked up): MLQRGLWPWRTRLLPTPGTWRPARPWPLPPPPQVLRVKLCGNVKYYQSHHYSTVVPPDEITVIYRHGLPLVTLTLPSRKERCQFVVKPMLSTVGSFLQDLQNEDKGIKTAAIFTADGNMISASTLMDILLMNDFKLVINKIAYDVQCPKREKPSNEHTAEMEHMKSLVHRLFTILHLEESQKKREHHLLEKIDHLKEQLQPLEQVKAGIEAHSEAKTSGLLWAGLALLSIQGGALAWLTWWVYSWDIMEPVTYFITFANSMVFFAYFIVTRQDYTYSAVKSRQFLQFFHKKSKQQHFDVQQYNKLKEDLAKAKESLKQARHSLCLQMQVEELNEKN
Sequence of UniProt O15243 (O15243 whole entry, looked up): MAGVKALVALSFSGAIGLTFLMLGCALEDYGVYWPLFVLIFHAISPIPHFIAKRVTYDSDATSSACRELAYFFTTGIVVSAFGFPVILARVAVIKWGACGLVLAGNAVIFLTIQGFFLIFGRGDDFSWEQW

Compound in the first experiment: C[C@H](C1=CC=C(C=C1)C(=O)NC2=C3C=CNC3=NC=C2)N
The experiment can be described thus: log2 fold change, soluble protein after heating vs DMSO (PISA); higher = thermal stabilisation; K562 lysate, 10 uM; active = over 0.2 and 3.5 SD of the protein, either way, in both replicates (recomputed). The method in brief: (§1)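 Log-two fold change in thermal stability relative to solvent controls is reported from duplicates. For each sample, crude K562 extract from dounce-homogenised pellets in PBS pH 7.4 with 1 mM MgCl2, at 1 mg/mL protein, was treated with 10 μM compound for 30 min. Aliquots heated for 3 min across 48°C-58°C were pooled, brought to 0.5% NP-40 at 4°C and cleared at 21,000xg for 90 min. The supernatant was quantified by TMTpro 16plex LC-MS/MS with channel sums equalised.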
With MAP4K4 isoform 3 (UniProt O95819), the log2 fold change is 0.201 (inactive).
On the same count and under the same terms, next, MARCHF6 (UniProt O60337): -0.073 (inactive); LSM11 (UniProt P83369): -0.123 (inactive); METTL21A (UniProt Q8WXB1): -0.083 (inactive).
The same measure, in the same setting: next, KIF2A isoform 2 (UniProt O00139): 0.192 (inactive); MAPK7 (UniProt Q13164): -0.083 (inactive).
As for MME (UniProt P08473), the log2 fold change is 0.037 (inactive).
The same measure, in the same setting: next, LIMK1 (UniProt P53667): 0.029 (inactive); MEGF8 (UniProt Q7Z7M0): -0.077 (inactive).
Same read-out and setting: next, MAPK12 (UniProt P53778): 0.868 (active); MCUB (UniProt Q9NWR8): 0.187 (inactive).
Regarding KIFC3 isoform 6 (UniProt Q9BVG8), the log2 fold change was -1.85 (active).
Regarding LEPROT (UniProt O15243), the log2 fold change is -0.019 (inactive).
On the same count and under the same terms, next, MMS22L (UniProt Q6ZRQ5): 0.065 (inactive); MRC2 (UniProt Q9UBG0): -0.192 (inactive).
Still for that read-out and setting: then LY6E (UniProt Q16553), with -1.51 (active).
On to MED28 (UniProt Q9H204), for which the log2 fold change is -0.039 (inactive).
For LGALS3BP (UniProt Q08380), the log2 fold change was 0.035 (inactive).
Take LRRC9 (UniProt Q6ZRR7): the log2 fold change was 0.032 (inactive).
Regarding LRRC7 (UniProt Q96NW7), the log2 fold change was -0.025 (inactive).
On the same count and under the same terms, next, MRPL22 (UniProt Q9NWU5): -0.038 (inactive).

Compound in the next experiment: C[C@H](Nc1ncnc2nc[nH]c12)c1cc2cccc(Cl)c2c(=O)n1-c1ccccc1 [duvelisib]
The description is as above. The method in brief:
as §1
On to MAP4K4 isoform 3 (UniProt O95819), for which the log2 fold change was 0.078 (inactive).
Same read-out and setting: next, MARCHF6 (UniProt O60337): 0.103 (inactive).
For LSM11 (UniProt P83369), the log2 fold change is 0.009 (inactive).
METTL21A (UniProt Q8WXB1): the log2 fold change was 0.131 (inactive).
On the same count and under the same terms, then KIF18B (UniProt Q86Y91), with 0.068 (inactive).
The same measure, in the same setting: then KLHL12 isoform 2 (UniProt Q53G59), with 0.084 (inactive); and KRAS isoform 2 (UniProt P01116), with -0.022 (inactive).
Same read-out and setting: then MME (UniProt P08473), with 0.066 (inactive).
As to LIMK1 (UniProt P53667), the log2 fold change is 0.109 (inactive).
On the same count and under the same terms, then MEX3A (UniProt A1L020), with 0.196 (inactive); and MEGF8 (UniProt Q7Z7M0), with -0.167 (inactive).
For the target MAPK12 (UniProt P53778), the log2 fold change was -0.061 (inactive).
On the same count and under the same terms, then MCUB (UniProt Q9NWR8), with -0.018 (inactive); and KIFC3 isoform 6 (UniProt Q9BVG8), with 0.089 (inactive); and MMS22L (UniProt Q6ZRQ5), with -0.106 (inactive).
The same measure, in the same setting: then MRC2 (UniProt Q9UBG0), with -0.49 (inactive); and MED28 (UniProt Q9H204), with -0.034 (inactive).
Turning to MCMBP isoform 2 (UniProt Q9BTE3), the log2 fold change was -0.03 (inactive).
Turning to LGALS3BP (UniProt Q08380), the log2 fold change is -0.149 (inactive).
Same read-out and setting: then KMT2B (UniProt Q9UMN6), with -0.034 (inactive); and MINDY1 isoform 3 (UniProt Q8N5J2), with 0.051 (inactive); and KRIT1 (UniProt O00522), with -0.001 (inactive).
Still for that read-out and setting: next, KIF21A (UniProt H0YI78): -0.013 (inactive).
MAPKAP1 (UniProt Q9BPZ7): the log2 fold change is -0.192 (inactive).
Still for that read-out and setting: next, MAP4 isoform 5 (UniProt P27816): 0.159 (inactive); LRRC7 (UniProt Q96NW7): 0.083 (inactive); MAP4K4 isoform 6 (UniProt O95819): -0.038 (inactive).

Compound in the next experiment: Cc1cc(Nc2cc(CN3CCOCC3)c3nc(C)c(Cc4ccc(Cl)cc4F)n3n2)n[nH]1 [gandotinib]
Described as above. The method, boiled down:
as §1
As for MAP4K4 isoform 3 (UniProt O95819), the log2 fold change was -0.088 (inactive).
Still for that read-out and setting: then MARCHF6 (UniProt O60337), with -0.028 (inactive).
Take LSM11 (UniProt P83369): the log2 fold change is 0.039 (inactive).
Same read-out and setting: then METTL21A (UniProt Q8WXB1), with 0.038 (inactive); and KIF2A isoform 2 (UniProt O00139), with -0.059 (inactive).
Still for that read-out and setting: then MAPK7 (UniProt Q13164), with 0.161 (inactive).
As to MME (UniProt P08473), the log2 fold change was -0.002 (inactive).
On the same count and under the same terms, then LIMK1 (UniProt P53667), with -0.03 (inactive); and MEGF8 (UniProt Q7Z7M0), with -0.101 (inactive); and MAPK12 (UniProt P53778), with -0.15 (inactive).
On the same count and under the same terms, then MCUB (UniProt Q9NWR8), with -0.347 (inactive); and KIFC3 isoform 6 (UniProt Q9BVG8), with 0.111 (inactive).
The same measure, in the same setting: next, LEPROT (UniProt O15243): 0.054 (inactive); MMS22L (UniProt Q6ZRQ5): -0.169 (inactive); MRC2 (UniProt Q9UBG0): 0.075 (inactive).
With LY6E (UniProt Q16553), the log2 fold change is 0.412 (inactive).
As for MED28 (UniProt Q9H204), the log2 fold change is 0.394 (active).
On to LGALS3BP (UniProt Q08380), for which the log2 fold change was 0.197 (inactive).
Same read-out and setting: then LRRC9 (UniProt Q6ZRR7), with -0.488 (inactive); and LRRC7 (UniProt Q96NW7), with -0.07 (inactive).
As for MRPL22 (UniProt Q9NWU5), the log2 fold change was -0.018 (inactive).

These data come from the supplement of paper PMC10849652.
